According to PubChem BioAssay (Tox21):
Records with an inconclusive call do not appear. The source made the active and inactive calls. Unless noted, the call rests on the fitted dose curve; in most records, active means well fitted curve in the direction sought with a large enough effect in the repeat runs; inconclusive means weak or mixed curves; inactive means no such curve, though single readings can be large; an effect the other way counts as inactive or inconclusive.

Legend:
[1] = qHTS assay to identify small molecule agonists of the androgen receptor (AR) signaling pathway in the presence of an antagonist - cell viability counter screen (AID 1259379); further: nearly all actives have a fitted effect of over 25% in size; further: potency means the concentration at half of the fitted maximal effect
Summary of the method: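 Nilutamide-containing (3.0uM final) MDA-kb2 cultures, 3,000 cells/well, were treated with compounds across 15 concentrations. After 16 hr at 37C with no CO2, cell viability was determined by CellTiter-Fluor fluorescence in the luciferase assay wells.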

[2] = qHTS assay to identify small molecule agonists of the estrogen receptor beta (ER-beta) signaling pathway - cell viability counter screen (AID 1259380); further: nearly all actives have a fitted effect of over 30% in size; further: potency means the concentration at half of the fitted maximal effect
Summary of the method: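 Steps: plate ER-beta-UAS-bla HEK293T cells, rest 6 hr; add compounds in DMSO; incubate 16 hr at 37C, 5% CO2; add FRET substrate 2 hr; add CellTiter-Glo, wait 30 min at room temperature; read luminescence.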

[3] = qHTS assay to identify small molecule antagonists of the estrogen receptor beta (ER-beta) signaling pathway - cell viability counter screen (AID 1259382);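 further: HEK293T cells carrying ER-beta-UAS-bla reporter stimulated with estradiol; series mostly up to about 92 µM; nearly all actives have a fitted effect of over 55% in size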
Summary of the method: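 Viability is scored by CellTiter-Glo luminescence (30 min, room temperature) in ER-beta-UAS-bla HEK293T wells already read for reporter fluorescence. Compound exposure lasts 16 hr at 37C alongside 1nM 17-beta-estradiol in charcoal-stripped serum medium.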

[4] = qHTS assay to identify small molecule agonists or antagonists of the thyroid stimulating hormone receptor (TSHR) signaling pathway - wild type cell line counter screen (AID 1259384; calls by dose curve)
Summary of the method: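 Counter screen in untransfected Hek293: compounds (15-point titration, triplicate) plus phosphodiesterase inhibitor Ro20-1724 added after 18 h plating; 30 min RT. Intracellular cAMP via competitive d2/cryptate immunoassay, 1 h incubation.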

[5] = target: Thyrotropin receptor (Homo sapiens) (UniProt P16473); experiment: qHTS assay to identify small molecule antagonists of the thyroid stimulating hormone receptor (TSHR) signaling pathway (AID 1259385; calls by dose curve; further: nearly all actives have a fitted effect of over 20% in size)
Thyrotropin receptor (Homo sapiens), sequence (P16473 whole entry, looked up): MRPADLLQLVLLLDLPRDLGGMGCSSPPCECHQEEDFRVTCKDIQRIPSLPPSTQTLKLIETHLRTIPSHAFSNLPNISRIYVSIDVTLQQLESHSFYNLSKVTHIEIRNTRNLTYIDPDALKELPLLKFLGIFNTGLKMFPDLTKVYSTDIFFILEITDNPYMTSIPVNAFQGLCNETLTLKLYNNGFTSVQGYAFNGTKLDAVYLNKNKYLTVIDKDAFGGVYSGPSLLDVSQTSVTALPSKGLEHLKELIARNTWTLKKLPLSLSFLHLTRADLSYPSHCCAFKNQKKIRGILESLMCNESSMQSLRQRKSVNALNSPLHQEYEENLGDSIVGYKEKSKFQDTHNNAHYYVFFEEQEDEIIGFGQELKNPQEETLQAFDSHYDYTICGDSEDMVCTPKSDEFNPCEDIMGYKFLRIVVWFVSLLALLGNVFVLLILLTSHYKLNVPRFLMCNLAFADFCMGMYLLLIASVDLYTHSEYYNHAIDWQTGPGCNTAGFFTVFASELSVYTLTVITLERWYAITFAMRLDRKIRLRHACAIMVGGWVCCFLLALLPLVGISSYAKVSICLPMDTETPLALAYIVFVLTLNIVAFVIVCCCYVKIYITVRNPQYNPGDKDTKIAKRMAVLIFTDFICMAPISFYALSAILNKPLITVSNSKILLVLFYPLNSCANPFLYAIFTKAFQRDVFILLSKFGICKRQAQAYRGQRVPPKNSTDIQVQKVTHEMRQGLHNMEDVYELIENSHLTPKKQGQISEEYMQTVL
Summary of the method: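 Antagonist mode: compound-treated TSHR-expressing HEK293 cells were stimulated with 1.5 ng/mL TSH (final) in presence of Ro20-1724 for 30 min at RT. HTRF cAMP detection after 1 h; each compound tested at 15 concentrations, triplicate.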

[6] = qHTS assay to identify small molecule agonists of the estrogen receptor alpha (ER-alpha) signaling pathway in the presence of an antagonist - cell viability counter screen (AID 1259386);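 further: series mostly up to about 92 µM; cells exposed to compounds for 22 h at 37 °C before the viability read; nearly all actives have a fitted effect of over 30% in size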
Summary of the method: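 In this counter screen, compound effects on VM7Luc4E2 viability were tested in the presence of the antagonist ICI-182,780 at 10.0nM final. Compounds were dosed at 15 concentrations, exposure lasted 22hr, and the CellTiter-Fluor signal was read.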

[7] = qHTS assay to identify small molecule antagonists of the progesterone receptor (PR) signaling pathway - cell viability counter screen (AID 1346798);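 further: HEK293T PR-UAS-bla cells stimulated with the agonist R5020; series mostly up to about 92 µM; nearly all actives have a fitted effect of over 50% in size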
Summary of the method: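 HEK293T PR-UAS-bla, 2% charcoal-stripped FBS; 4 hr pre-plate; cpd + R5020, 16 h 37C; LiveBLAzer read first; then CellTiter-Glo 30 min RT, luminescence.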

[8] = qHTS assay to identify small molecule agonists of the progesterone receptor (PR) signaling pathway - cell viability counter screen (AID 1346799; calls by dose curve; further: nearly all actives have a fitted effect of over 45% in size)
Summary of the method: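 Luminescence from CellTiter-Glo, added after the beta-lactamase FRET read in the same wells, gave cytotoxicity in PR-UAS-bla HEK293T cells treated with compounds for 16 hr at 37C.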

[9] = qHTS assay to identify small molecule antagonists of the TGF-beta/Smad signaling pathway - cell viability counter screen (AID 1346824); further: nearly all actives have a fitted effect of over 50% in size
Summary of the method: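 Cytotoxicity counter-screen run in the same wells as the beta-lactamase Smad reporter read: CellTiter-Glo luminescence after 30 min at room temperature. HEK 293T SBE-bla cells had 5 hr compound exposure at 37 C with TGF-beta1 (0.25 ng/mL stock).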

[10] = qHTS assay to identify small molecule agonists of the TGF-beta/Smad signaling pathway - cell viability counter screen (AID 1346829); further: top concentration of the series differs between compounds; nearly all actives have a fitted effect of over 45% in size
Summary of the method: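 In parallel with the Smad reporter read, viability of HEK 293T cells stably carrying SBE-bla is quantified by ATP luminescence following 5 hr compound treatment.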

[11] = target: Thyrotropin-releasing hormone receptor (Homo sapiens) (UniProt P34981); experiment: qHTS assay to identify small molecule antagonists of the thyrotropin-releasing hormone receptor (TRHR) signaling pathway (AID 1346877; active means well fitted inhibition curve with a large enough effect in the repeat runs, not every such curve was filed as active; further: series mostly up to about 51 µM)
Thyrotropin-releasing hormone receptor (Homo sapiens), sequence (P34981 whole entry, looked up): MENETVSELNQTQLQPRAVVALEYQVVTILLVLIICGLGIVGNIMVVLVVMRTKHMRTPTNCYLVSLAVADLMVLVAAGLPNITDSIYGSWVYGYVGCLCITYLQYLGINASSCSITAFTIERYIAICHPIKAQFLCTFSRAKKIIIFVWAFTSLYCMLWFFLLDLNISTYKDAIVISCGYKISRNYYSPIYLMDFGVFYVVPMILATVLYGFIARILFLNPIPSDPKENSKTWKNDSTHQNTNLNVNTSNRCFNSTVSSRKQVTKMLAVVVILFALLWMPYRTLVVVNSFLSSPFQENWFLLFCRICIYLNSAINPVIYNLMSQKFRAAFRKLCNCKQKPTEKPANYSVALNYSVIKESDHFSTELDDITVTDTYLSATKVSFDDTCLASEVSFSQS
Summary of the method: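 Kinetic fluorescence (3 min, 1 s resolution) following stimulation with TRH at 1 nM final; HEK293 cells bearing human TRHR; 5 min compound preincubation at RT; concentration-response over 15 points, triplicates.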

[12] = target: Thyrotropin-releasing hormone receptor (Homo sapiens) (UniProt P34981); experiment: qHTS assay to identify small molecule agonists of the thyrotropin-releasing hormone receptor (TRHR) signaling pathway (AID 1346891; calls by dose curve; further: series mostly up to about 58 µM)
Summary of the method: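 Intracellular calcium rise, read as fluorescence every second for 3 min, served as the agonist signal in dye-loaded HEK293 cells expressing TRHR; each compound ran at 15 concentrations in triplicate.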

[13] = Human pregnane X receptor (PXR) small molecule agonists, qHTS cell viability counter screen (AID 1346977); further: nearly all actives have a fitted effect of over 50% in size; further: potency means the concentration at half of the fitted maximal effect
Summary of the method: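 PXR-Luc HepG2, 2,000 cells/well, 5% charcoal-stripped FBS; 5hr settle; cpd 24hr, 37C/5% CO2; CellTiter-Fluor at 23hr, read 1hr later (fluorescence).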

[14] = target: Estrogen receptor (Homo sapiens) (UniProt P03372); experiment: qHTS assay to identify small molecule agonists of the estrogen receptor alpha (ER-alpha) signaling pathway in the presence of an antagonist (AID 1259383; calls by dose curve; further: top concentration of the series differs between compounds; nearly all actives have a fitted effect of over 15% in size)
Estrogen receptor (Homo sapiens), sequence (P03372 whole entry, looked up): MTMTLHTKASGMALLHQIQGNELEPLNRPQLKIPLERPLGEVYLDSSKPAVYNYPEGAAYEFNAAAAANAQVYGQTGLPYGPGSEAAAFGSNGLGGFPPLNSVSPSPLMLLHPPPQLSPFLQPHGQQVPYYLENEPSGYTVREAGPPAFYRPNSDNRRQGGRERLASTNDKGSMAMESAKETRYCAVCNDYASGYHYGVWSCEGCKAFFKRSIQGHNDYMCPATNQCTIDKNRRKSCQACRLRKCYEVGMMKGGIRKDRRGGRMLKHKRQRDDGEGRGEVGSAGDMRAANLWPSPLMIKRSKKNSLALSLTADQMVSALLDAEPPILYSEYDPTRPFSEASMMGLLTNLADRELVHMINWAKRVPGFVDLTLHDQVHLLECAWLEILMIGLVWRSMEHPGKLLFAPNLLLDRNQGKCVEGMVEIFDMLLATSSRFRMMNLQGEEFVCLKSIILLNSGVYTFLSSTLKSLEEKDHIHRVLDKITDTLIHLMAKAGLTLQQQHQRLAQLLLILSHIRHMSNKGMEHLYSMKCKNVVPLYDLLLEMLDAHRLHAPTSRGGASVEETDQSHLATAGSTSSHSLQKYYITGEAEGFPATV
Summary of the method: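 Readout was ERE-driven luciferase luminescence in VM7Luc4E2 cells, which express full-length ER-alpha endogenously. Compounds were tested at 15 concentrations for 22hr alongside 10.0nM ICI-182,780 (final concentration).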

[15] = target: Progesterone receptor (Homo sapiens) (UniProt P06401); experiment: qHTS assay to identify small molecule agonists of the progesterone receptor (PR) signaling pathway (AID 1346784; calls by dose curve; further: nearly all actives have a fitted effect of over 30% in size)
Progesterone receptor (Homo sapiens), sequence (P06401 whole entry, looked up): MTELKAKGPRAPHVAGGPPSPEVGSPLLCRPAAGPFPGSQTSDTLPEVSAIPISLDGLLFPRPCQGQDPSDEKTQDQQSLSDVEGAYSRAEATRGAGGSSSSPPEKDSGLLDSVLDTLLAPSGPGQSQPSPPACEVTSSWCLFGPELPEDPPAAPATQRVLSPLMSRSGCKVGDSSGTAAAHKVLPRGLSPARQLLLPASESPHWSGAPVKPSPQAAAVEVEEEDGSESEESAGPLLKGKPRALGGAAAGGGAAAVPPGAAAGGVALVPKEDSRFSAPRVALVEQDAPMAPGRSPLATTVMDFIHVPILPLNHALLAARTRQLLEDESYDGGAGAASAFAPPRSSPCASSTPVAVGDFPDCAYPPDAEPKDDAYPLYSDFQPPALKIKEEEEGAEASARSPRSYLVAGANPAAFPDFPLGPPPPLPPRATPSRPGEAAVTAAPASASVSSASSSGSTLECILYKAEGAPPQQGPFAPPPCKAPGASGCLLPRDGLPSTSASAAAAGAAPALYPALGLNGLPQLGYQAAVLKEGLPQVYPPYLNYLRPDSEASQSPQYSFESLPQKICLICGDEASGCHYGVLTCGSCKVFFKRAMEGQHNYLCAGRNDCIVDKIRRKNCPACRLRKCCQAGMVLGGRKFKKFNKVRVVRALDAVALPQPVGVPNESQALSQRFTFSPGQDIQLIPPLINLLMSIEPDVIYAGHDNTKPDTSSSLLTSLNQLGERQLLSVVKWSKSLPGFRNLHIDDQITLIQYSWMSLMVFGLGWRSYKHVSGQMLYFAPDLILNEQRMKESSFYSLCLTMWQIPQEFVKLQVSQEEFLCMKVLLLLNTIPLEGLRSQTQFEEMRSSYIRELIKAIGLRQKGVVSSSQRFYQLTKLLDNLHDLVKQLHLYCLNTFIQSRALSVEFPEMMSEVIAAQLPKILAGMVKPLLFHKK
Summary of the method: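 Beta-lactamase reporter read-out: after 16 hr compound treatment at 37C and a further 2 hr at room temperature with LiveBLAzer B/G FRET substrate, fluorescence was measured in PR-UAS-bla HEK 293T cells grown in 2% charcoal-stripped serum.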

[16] = target: Progesterone receptor (Homo sapiens) (UniProt P06401); experiment: qHTS assay to identify small molecule antagonists of the progesterone receptor (PR) signaling pathway (AID 1346795; active means well fitted inhibition curve with a large enough effect in the signal ratio in the repeat runs, not every such curve was filed as active; the % refers to the signal ratio)
Summary of the method: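 Read-out is fluorescence from the LiveBLAzer B/G FRET substrate, cleaved by a UAS-controlled beta-lactamase in PR-UAS-bla HEK293T cells after 16 hr exposure to compound plus 1 nM promegestone (final), followed by 2 hr at room temperature.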

[17] = qHTS assay to identify small molecule agonists of the TGF-beta/Smad signaling pathway (AID 1346859; active means well fitted activation curve with a large enough effect in the signal ratio in the repeat runs, not every such curve was filed as active; the % refers to the signal ratio; further: series mostly up to about 77 µM)
Summary of the method: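 SBE-bla HEK 293T, 4,000 cells/well, plated o/n; cpd in DMSO, 5 hr, 37 C/5% CO2; B/G FRET substrate 2 hr RT; ex 405, em 460/530 nm.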

Measured: Potency

O=C(O)CN1C(=O)c2cccc3cccc(c23)C1=O
not listed: [14] | [15] | [16] | [17]
inactive: all other assays above

C[C@@H]1[C@H](O)[C@@H](C)/C=C/C=C\C=C\C=C\C=C\C=C\C=C\[C@H](O[C@@H]2O[C@H](C)[C@@H](O)[C@H](N)[C@@H]2O)C[C@@H]2O[C@](O)(C[C@@H](O)C[C@@H](O)[C@H](O)CC[C@@H](O)C[C@@H](O)CC(=O)O[C@H]1C)C[C@H](O)[C@H]2C(=O)O (stereo in doubt)
inactive: [14] | [4] | [15] | [9]
active: [1] 61.1 µM | [2] 61.1 µM

CN=C(N)NC(=O)Nc1c(C)cccc1C
not listed: [3] | [7] | [11] | [12] | [13]
inactive: all other assays above

CC(C)C(O)C(C)(C)CO (stereo not drawn)
not listed: [1] | [2] | [8] | [13] | [15] | [16]
inactive: all other assays above

CC(CN(CCN(CC(C)OCCO)CC(C)OCCO)CC(C)OCCO)OCCO (stereo not drawn)
active: [1] 33.1 µM
not listed: [5] | [6] | [7] | [13] | [14]
inactive: all other assays above

CC(C)COC(=O)c1ccc(O)cc1
not listed: [4] | [5] | [8] | [12] | [14] | [16]
inactive: all other assays above

CC(C)N=C=NC(C)C
not listed: [2] | [4] | [5] | [7] | [9] | [16]
inactive: all other assays above

Cc1ccccc1S(N)(=O)=O
not listed: [7] | [12] | [14] | [15]
inactive: all other assays above

O=C(O)CCC(=O)OC[C@@H](NC(=O)C(Cl)Cl)[C@H](O)c1ccc([N+](=O)[O-])cc1
not listed: [4] | [5] | [14] | [16] | [17]
inactive: all other assays above

COc1cc(NCc2ccc3nc(N)nc(N)c3c2C)cc(OC)c1OC
active: [2] 0.237 µM
inactive: [1] | [14] | [4] | [5] | [15] | [8] | [17] | [11] | [12]

Nc1ccc(N=Nc2ccc(N)cc2)cc1
active: [1] 27.3 µM | [13] 21.7 µM
not listed: [2] | [3] | [6] | [10]
inactive: all other assays above

FC(F)(F)C(F)(F)C(F)(F)C(F)(F)CCI
not listed: [3] | [5] | [12] | [13] | [15]
inactive: all other assays above

CC(=O)NNC(C)=O
not listed: [3] | [7] | [12]
inactive: all other assays above

O=S(=O)(O)CO
not listed: [8] | [13] | [14] | [15] | [17]
inactive: all other assays above

COC(CC(C)CCCC(C)(C)O)OC (stereo not drawn)
not listed: [3] | [14] | [16]
inactive: all other assays above

COc1ccc(/C=C/C(=O)c2ccc(OC)cc2OC)cc1
inactive: [1] | [4] | [5] | [6] | [15] | [9] | [10] | [11] | [13]

COc1cc(C(C)=O)ccc1OCCCN1CCC(c2noc3cc(F)ccc23)CC1
not listed: [2] | [3] | [5] | [10] | [13] | [15] | [16]
inactive: all other assays above

COc1ccc(C)cc1
not listed: [11] | [12] | [14]
inactive: all other assays above

CCCCCC
not listed: [9] | [14]
inactive: all other assays above

O=C(NC(Cc1cc(=O)[nH]c2ccccc12)C(=O)O)c1ccc(Cl)cc1 (stereo not drawn)
not listed: [2] | [6] | [16]
inactive: all other assays above
